In the library only some 4.6% were active in any assay of this set; here they are far more common.
ADAM10 inh: ADAM10 inhibition, QFRET primary screen | AID 720582 | recombinant ADAM10, EDANS/DABCYL FRET peptide cleavage, 3 h | 370,000 compounds, 0.62% hits | inhibition, % at 7 µM | O14672;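 active = inhibition above a per-campaign cutoff equal to the mean of compounds falling between control-based bounds plus 3 SD, cut at about 20% in these data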;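 also: 0% = DMSO wells while the 100% control is not disclosed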
Target sequence (O14672 214-748 limits assumed): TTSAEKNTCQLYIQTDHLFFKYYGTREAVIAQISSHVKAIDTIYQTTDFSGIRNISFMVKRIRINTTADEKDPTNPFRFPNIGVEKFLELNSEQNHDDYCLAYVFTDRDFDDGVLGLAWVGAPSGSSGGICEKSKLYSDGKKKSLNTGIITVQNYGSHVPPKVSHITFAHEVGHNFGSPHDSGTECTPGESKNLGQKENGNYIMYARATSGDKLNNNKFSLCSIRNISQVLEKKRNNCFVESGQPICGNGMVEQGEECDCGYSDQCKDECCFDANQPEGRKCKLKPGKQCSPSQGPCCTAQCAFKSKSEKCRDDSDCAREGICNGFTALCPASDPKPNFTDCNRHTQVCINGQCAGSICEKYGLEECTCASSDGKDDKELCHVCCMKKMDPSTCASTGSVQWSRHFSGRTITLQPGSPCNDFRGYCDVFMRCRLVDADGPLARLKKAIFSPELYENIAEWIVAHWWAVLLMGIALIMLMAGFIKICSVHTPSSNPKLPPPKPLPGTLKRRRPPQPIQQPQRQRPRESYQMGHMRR
FAS TE block: inhibitors of human fatty acid synthase thioesterase domain | P49327 | recombinant FAS-TE, OMFH fluorogenic substrate, fluorescence endpoint | inhibition, % at 15 µM | 360,000 compounds, 0.67% hits;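 active = compounds whose normalised, plate-corrected inhibition of enzyme fluorescence in the single-dose primary screen is 50% or more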;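 also: 0% = DMSO with enzyme and 100% = substrate without enzyme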
proKLK7 act: activates the human kallikrein-7 zymogen. purified proKLK7, EDANS-DABCYL substrate fluorescence; 100% is mature enzyme control, 0% vehicle. P49862. 370,000 compounds, 0.9% hits. activation, % at 7 µM;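 active = activation above the mean of all tested compounds plus 3 SD, computed per campaign excluding outliers beyond control limits, cut at about 13% in these data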
GRIN3A LBD mod: modulators (binders) of human NR3A ligand-binding domain; 340,000 compounds, 2.5% hits; Tm shift relative to glycine control, % at 25 µM; NR3A LBD differential scanning fluorimetry, Tm shift; 0% = protein alone, 100% = glycine-bound protein;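 active = melting temperature shift of at least 10% of the positive control shift, at one fixed dose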
ADAM17 inh: inhibitors of human ADAM17 | P78536 | recombinant ADAM17, EDANS/DABCYL FRET peptide cleavage | inhibition, % at 6.95 µM | 370,000 compounds, 0.83% hits | AID 720648;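 active = inhibition above the mean of compounds lying between control limits plus 3 SD, set per campaign, cut at about 8.5% in these data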;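 also: 0% = DMSO-only wells as the low control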
Starred values were filed as active, the others as inactive.

How did Nc1cccc(-c2nc3cc(S(=O)(=O)c4ccc5oc(-c6cccc(N)c6)nc5c4)ccc3o2)c1 do in these assays?
ADAM10 inh: -61; FAS TE block: -2; proKLK7 act: 0; GRIN3A LBD mod: 24*; ADAM17 inh: -12

What do the screens show for `NS(=O)(=O)c1ccc(NC(=O)COC(=O)c2cn(-c3ccccc3)nc2-c2ccc(F)cc2)cc1`?
ADAM10 inh: 3; FAS TE block: -8; proKLK7 act: 0; GRIN3A LBD mod: 16*; ADAM17 inh: -2

Results for CCN(CC)c1nc(Nc2ccccc2)nc(Oc2ccc(C(=O)OC)cc2)n1 ?
ADAM10 inh: -4; FAS TE block: 28; proKLK7 act: 0; GRIN3A LBD mod: 14*; ADAM17 inh: -3

Results for O=C(COc1ccccc1[N+](=O)[O-])Nc1ccc2oc(=O)ccc2c1 ?
ADAM10 inh: -6; FAS TE block: -4; proKLK7 act: 0; GRIN3A LBD mod: -22; ADAM17 inh: 0

Results for Cn1c(=O)cc(OCC(=O)N2CCN(c3ccccc3Cl)CC2)c2ccccc21 ?
ADAM10 inh: -2; proKLK7 act: 0; ADAM17 inh: -4

How did CCC(=O)c1ccc(OCC(=O)OCC(=O)Nc2ccc(C)c(S(=O)(=O)N3CCCCC3)c2)cc1 do in these assays?
ADAM10 inh: -2; FAS TE block: 1; proKLK7 act: 0; GRIN3A LBD mod: -4; ADAM17 inh: 1

What do the screens show for `Cc1ccc(S(=O)(=O)N2CCN(C(=O)c3nn(C(C)C)c(=O)c4ccccc34)CC2)cc1C`?
ADAM10 inh: 0; FAS TE block: 1; proKLK7 act: 0; GRIN3A LBD mod: -5; ADAM17 inh: -3

Results for COc1cc(CCc2ccccc2)c(C(=O)O)c(O)c1CC=C(C)C ?
ADAM10 inh: -6; FAS TE block: 19; proKLK7 act: 0; GRIN3A LBD mod: -4; ADAM17 inh: 5

What do the screens show for `Cc1cccc(C)c1NC(=O)C1CCN(c2ncccn2)CC1`?
ADAM10 inh: -37; proKLK7 act: 1; ADAM17 inh: -8

What do the screens show for `Cc1ccc(CN2C(=O)c3ccccc3NC2c2cc(Br)ccc2O)cc1` (centres undefined)?
ADAM10 inh: -292; FAS TE block: 2; proKLK7 act: -6; GRIN3A LBD mod: 22*; ADAM17 inh: -138

What do the screens show for `C/C(=N\Nc1nc2ccccc2[nH]1)c1ccc(Cl)s1`?
ADAM10 inh: 8; FAS TE block: -25; proKLK7 act: -1; GRIN3A LBD mod: 16*; ADAM17 inh: 7

How did COc1ccc(S(=O)(=O)N2CCCCC2)cc1NC(=O)Cn1c(=O)cnc2ccccc21 do in these assays?
ADAM10 inh: -6; FAS TE block: -3; proKLK7 act: 1; GRIN3A LBD mod: 12*; ADAM17 inh: -1

What do the screens show for `Cc1ccc(OCc2nnc(SCC(=O)Nc3cccc4ccccc34)n2-c2ccccc2)cc1`?
ADAM10 inh: 12; FAS TE block: 22; proKLK7 act: 0; GRIN3A LBD mod: -3; ADAM17 inh: 4

Results for Cc1ccc(-c2cc(C(=O)N/N=C/c3ccc(F)cc3)n[nH]2)o1 ?
ADAM10 inh: 1; FAS TE block: -1; proKLK7 act: 0; GRIN3A LBD mod: 31*; ADAM17 inh: 0

What do the screens show for `CN=C1S/C(=C/c2cn(CC(=O)OC)c3ccccc23)C(=O)N1C`?
ADAM10 inh: -3; FAS TE block: 4; proKLK7 act: 0; GRIN3A LBD mod: 12*; ADAM17 inh: -1

What do the screens show for `O=C(/C=C/c1ccccc1Cl)Nc1ccccc1`?
ADAM10 inh: 13; FAS TE block: 15; proKLK7 act: 1; GRIN3A LBD mod: 20*; ADAM17 inh: 2

What do the screens show for `CCOc1ccc(CN2CCNC(=O)C2CC(=O)NCCN2CCOC2=O)cc1` (centres undefined)?
ADAM10 inh: -13; FAS TE block: 2; proKLK7 act: 1; GRIN3A LBD mod: 16*; ADAM17 inh: -7

Results for CCn1c(-c2ccccc2Cl)nn(CC(=O)NCCc2ccccc2)c1=S ?
ADAM10 inh: 9; FAS TE block: -5; proKLK7 act: 0; GRIN3A LBD mod: 1; ADAM17 inh: -1

What do the screens show for `CCc1ccc(CNC(=O)C(=O)NCC2CCCO2)cc1` (centres undefined)?
ADAM10 inh: 1; FAS TE block: -5; proKLK7 act: 1; GRIN3A LBD mod: 1; ADAM17 inh: -2

Results for COC(=O)[C@]12C[C@H](CC(=O)N3CCCCC3)C(=O)N(Cc3ccccc3)C1=C[C@H](C1CCCC1)O[C@@H]2C ?
ADAM10 inh: 8; proKLK7 act: 1; ADAM17 inh: -3

Source: PubChem (several laboratories)
